Data taken from article PMC13494018.

B1: d4r3_design_ppi_381_dldesign_0_cycle1_af2pred (protein)
chain: GSSDELEKKTETKAYRSLSTKKAKEYSKDKELVKKIEEEAKTYEGALKARKETEEIVKEVKKKEEEEKKKKE
B2: d4r4_design_ppi_58_dldesign_0_cycle1_af2pred (protein)
chain: MEELKKAEEEAKKAVEEAKKYAELIAEGKSEEGIEKIKKIAEELKKKGKETTPEAAKIYEKAVKEIAKIAHEGLEKRAEKEAK
B3: d4r4_design_ppi_34_dldesign_0_cycle0_af2pred (protein)
chain: VQKLIDEAAQEIQEARAHISGAEQYVLMGKEYLPEAKKDLEEAEKHIKKAKELTKKAKEAGADEEEIKKLEKAIEKAEARLEEVKKMM
B4: d4r3_design_ppi_266_dldesign_0_cycle0_af2pred (protein)
chain: MEEKGNEVIERAKKKLEEGKKLAKEGELLKGYALAQSAEARAENAAEAAEKAGLEEVAKKAKEVAKEAKAAAEEIEKKRKEAEA
B5: d4r3_design_ppi_239_dldesign_0_cycle1_af2pred (protein)
chain: MEEAEKALKKAEELRAEAKRLGEIVSNPELGKKEAAKAGKKTPEEIEAWLKEVAAKAQELREEAAEYEAKAIRIK
B6: d4r3_design_ppi_270_dldesign_0_cycle1_af2pred (protein)
chain: SAEEEKKKLLAIADEYAAKVKEAAADLEKAGAVLKEGITELVKLGAPNSVIAYLISKAVKAVGSKIMPYADEAIDEALKA
B7: d4r4_design_ppi_34_dldesign_0_cycle1_af2pred (protein)
chain: AEELVKEAAKHIQEARSLINAAEQYVKLGKEKLEEAKEDLKKAEEHIEKAKELAKKAKEAGADEEDVKKLEEAIEKAKKKLEEVKKLI
B8: d4r3_design_ppi_300_dldesign_0_cycle1_af2pred (protein)
chain: SSAELTKEAKAKVEAAGAAADAAAAADPAAGAAAYTEAAQLALQESAKLDASKENKEAAEEMRKKGKEFAAKAKALRA
B9: d4r3_design_ppi_300_dldesign_0_cycle0_af2pred (protein)
chain: SAEELAKKAKEEVEKAEKEAEEAAAKDKKAGAAKYAEAAQLAYQKAGELDASKENKEEAEEMRERGRELAKKARELEA
B10: d4r3_design_ppi_402_dldesign_0_cycle1_af2pred (protein)
chain: EEEEKKKAEELKKFLEEQNKKRKEVAELAKKYPEVAPYAKAYAKAQNEAFEYYDVDKEKSAKALAEAEKYEAKINALLAKL
B11: d4r3_design_ppi_258_dldesign_0_cycle1_af2pred (protein)
chain: AAEEARKAKIQKMADRLLELSKKYGISLEDMKDMMSFSATDPADKAVGLALLDAGHAELAAAKAAEAARAEALAA
B12: d4r4_design_ppi_44_dldesign_0_cycle1_af2pred (protein)
chain: AKAKEEGKKLAKEATEEAKKLLDKAKEEVKKGGTYEEVKKYVDKGKEAAKKYGAKAKELPETAADVAKVIQDFYEESNEALAEAKRL
B13: d4r4_design_ppi_58_dldesign_0_cycle0_af2pred (protein)
chain: EEELKKAKEEAEKAIKEAEEAAKKIEEGEAREGVKKIREIKKKLEEKGKESTPEAKKIYKEAAKKIAEIAHEGLEKRAEKKAK
B14: d4r3_design_ppi_383_dldesign_0_cycle0_af2pred (protein)
chain: SSLASELNEKKAEERGLEYAKKRLDEKAKKALELAKQVPEVAAEVKKLVDEGKALLEKGDIGGAFAKMDEALKLAEKALAA
B15: d4r4_design_ppi_2_dldesign_0_cycle1_af2pred (protein)
chain: DEKAKKAAEEAKKVAKEGREKLKEAEKLMKEGKYKEAAKLAAEVAKKAKEKAEEAEKISKSVAPYALLLENVADAAKALAKEAKEKI
B16: d4r4_design_ppi_2_dldesign_0_cycle0_af2pred (protein)
chain: DEKAKKMAEEARKAAEEGRKALKEARKLAKEGELEKAAKLAEETAKKAEEKAKEAEKLSKKVAPEALRLLGVADAAKTAAEEFKKKL
B17: d4r3_design_ppi_308_dldesign_0_cycle1_af2pred (protein)
chain: MEAEKKAEKALEELKKAAKKLEELAKKGGSVEEAEELNEKVLELRSEAKFYASKADEEFGKKVKEEAKKALEKAREAYKKLKE
B18: d4r4_design_ppi_79_dldesign_0_cycle1_af2pred (protein)
chain: AGKAAYEKLKANMERREKKAEEAEKKDKKLGKFEAEKGIEFSKHAAEAAKKKAAEDPAYKEAAKYAKEAEEKFKKKLKELEK
B19: d4r3_design_ppi_464_dldesign_0_cycle1_af2pred (protein)
chain: SVSLEEQEARALARTYAEIAEKKIKEAPKDKELAEKIAKEVLEEAKKAAKDLPEYEEYTIELAEKRLKEILEKYAKKA

target: VTCN1, Q7Z7D3
Sequence (Q7Z7D3 whole entry): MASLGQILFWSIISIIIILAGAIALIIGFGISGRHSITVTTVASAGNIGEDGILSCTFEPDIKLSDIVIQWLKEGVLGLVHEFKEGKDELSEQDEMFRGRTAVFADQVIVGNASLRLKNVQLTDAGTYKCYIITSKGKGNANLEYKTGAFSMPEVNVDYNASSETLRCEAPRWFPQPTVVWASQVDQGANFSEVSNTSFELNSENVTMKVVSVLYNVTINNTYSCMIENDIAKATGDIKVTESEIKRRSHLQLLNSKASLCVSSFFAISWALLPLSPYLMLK

Binding in a display sort, inactive:
B1 not found
B2 not found
B3 not found
B4 not found
B5 not found
B6 not found
B7 not found
B8 not found
B9 not found
B10 not found
B11 not found
B12 not found
B13 not found
B14 not found
B15 not found
B16 not found
B17 not found
B18 not found
B19 not found
